From PubChem BioAssay
Compounds with a hit are over-represented: about 1.1% of the library has one in this group of screens.
Mtb betalactam: beta-lactam sensitization of Mtb H37Rv | M. tuberculosis H37Rv growth with meropenem, percent inhibition | inhibition, % at 25 µM | 330,000 tested, 0.27% active; call rule not given here;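 further: growth measured after seven days incubation then overnight dye step; 0% = bacteria only wells and 100% = bacteria with antibiotic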
RecA intein inh: inhibitors of M. tuberculosis RecA intein splicing; inhibition, % (test concentration not listed); 290,000 tested, 0.75% active; AID 2221; P9WHJ3; cell-free RecA intein splicing, fluorescence; in the data active means inhibition above about 30%;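 further: 0% = vehicle wells and 100% = reference inhibitor control wells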
Rv3671c protease: inhibitors of M. tuberculosis serine protease Rv3671c; inhibition, % at 5.96 µM; 320,000 tested, 0.048% active; AID 2606; in the data active means inhibition above about 38%;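 further: extracellular domain of Rv3671c used as enzyme; 0% = enzyme with DMSO and 100% = no enzyme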
Mtb UGM inh: inhibitors of M. tuberculosis UDP-galactopyranose mutase; P9WIQ1; 320,000 tested, 0.06% active; AID 504406; purified UGM, fluorescence polarization probe displacement; inhibition, % at 10 µM; in the data active means inhibition above about 10%, passing the limit was not always enough
Target sequence (P9WIQ1 whole entry, looked up): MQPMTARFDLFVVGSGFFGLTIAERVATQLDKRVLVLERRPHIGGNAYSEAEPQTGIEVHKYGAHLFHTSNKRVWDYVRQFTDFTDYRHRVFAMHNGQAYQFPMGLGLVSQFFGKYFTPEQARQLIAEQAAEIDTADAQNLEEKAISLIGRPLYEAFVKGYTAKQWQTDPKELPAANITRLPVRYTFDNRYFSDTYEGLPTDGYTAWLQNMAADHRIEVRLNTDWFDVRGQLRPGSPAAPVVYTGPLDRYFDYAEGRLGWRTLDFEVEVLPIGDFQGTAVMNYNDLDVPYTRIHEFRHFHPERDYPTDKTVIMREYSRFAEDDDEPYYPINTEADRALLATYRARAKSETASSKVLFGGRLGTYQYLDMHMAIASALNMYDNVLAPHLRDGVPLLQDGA
SSB-PriA inh: inhibitors of Klebsiella pneumoniae PriA binding to SSB C-terminal tail | AlphaScreen SSBct-PriA binding, biotinylated peptide | inhibition, % at 33 µM | 430,000 tested, 0.6% active | AID 1272365; in the data active means inhibition mostly above about 37%, no sharp cut-off; inactive means mostly below about 20%;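 further: plate controls were negative control peptide for no effect and reference peptide for full effect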
* marks the source's active call; other numbers are inactive results; . = not tested or not shown; ! = a repeat was not active.

SMILES	Mtb betalactam	RecA intein inh	Rv3671c protease	Mtb UGM inh	SSB-PriA inh
O=C(Nc1ccc(Cl)c(Cl)c1)Nc1nnc(SCc2cccnc2)s1	.	.	.	.	-7.0
COC(=O)c1c(C)oc2ccc(N(C(=O)c3ccncc3)S(=O)(=O)c3ccc(C)cc3C)cc12	10.5	56.1*	-19.0	-2.3	-13.0
Nc1ccc2c3c(cccc13)C(=O)N(c1ccccc1)C2=O	.	-71.6	.	.	-5.0
Cc1nc([N+](=O)[O-])c(Sc2nc3ccccc3[nH]2)n1Cc1ccccc1	24.7	37.6*	12.8	3.9	-16.2
Nc1nc2ccc(C(=O)O)cc2s1	.	.	.	.	89.0*!
Cc1cc(C)n([C@@H](C)CC(=O)Nc2ccc(F)cc2)n1	.	.	.	.	-14.0
COc1ccc(C2C(C#N)=C(N)Oc3n[nH]c(C)c32)cc1Cn1nc(C)c([N+](=O)[O-])c1C (stereo unspecified)	3.8	83.7*	-2.5	1.0	8.7
COc1ccc(C2C(C#N)=C(N)OC3=C2C(=O)CCC3)cc1Cn1nc(C)c([N+](=O)[O-])c1C (stereo unspecified)	-10.3	3.5	-1.4	0.0	22.7
O=C(O)CCS(=O)(=O)c1nc(-c2cccs2)cc(C(F)(F)F)n1	.	24.7	-4.8	0.4	-4.0
COc1ccc(S(=O)(=O)Nc2ccccc2C(=O)Nc2ccc(OC)cc2[N+](=O)[O-])cc1	.	.	.	.	44.0*
Nc1ccc2nc(-c3cccnc3)[nH]c2c1	0.5	-1.1	-0.6	-0.6	5.0
CCCC[N+]12C3C[C@H](C4[C@H](O)[C@]5(C[C@@H]41)c1ccccc1N(C)[C@@H]35)[C@H](CC)[C@H]2O (stereo partly specified)	3.7	-2.6	-3.6	-0.9	49.4*
O=C(O)c1ccnc(Br)c1	.	.	.	.	-6.0
OCCOCc1ccc(O)c2ncccc12	.	.	.	.	139.5*
CC1=NCCN1S(=O)(=O)c1cc([N+](=O)[O-])ccc1Cl	-3.3	-0.5	-15.1	1.5	35.0*!
CCOC(=O)C1=C(C)N(c2ccccc2)C(=O)/C1=C\c1ccc(O)c(OC)c1	-0.2	6.5	-17.1	3.6	8.0
Cc1cc(N=Nc2ccc(Cl)cc2)cc(CN2CCOCC2)c1O	79.4	4.4	3.8	-0.1	49.1*
CC(=O)N(C)Cc1ccc(C(=O)CCl)cc1	9.1	37.0*	5.4	2.3	-7.2
Oc1ccc(Cn2ccnc2)c2cccnc12	57.4	-13.0	-3.8	0.9	98.9*
CN(c1ccccc1)S(=O)(=O)c1ccc(C(=O)Nc2nc(-c3ccc(Br)s3)cs2)cc1	.	.	.	.	-13.0
COCCNC(=O)Cn1cc(/C=C2\C(=O)NC(=O)N(c3ccccc3F)C2=O)c2ccccc21	1.8	-3.6	-10.6	14.9*	-3.2
CNc1sc(C(=O)c2ccc(F)cc2)c(N)c1-c1nc2ccccc2s1	1.1	-2.0	-0.1	0.2	16.0
COc1cc(C=Nc2ccc(Br)cc2)ccc1OC(=O)Oc1ccccc1	.	.	.	.	-2.0
CCOC(=O)c1c(C(F)(F)F)cc(-c2ccc(F)cc2)nc1C	-0.9	-2.2	5.8	0.3	-89.5
COc1ccc(NC(=O)C(=O)NCC(c2ccc3c(c2)CCN3C)N(C)C)c(OC)c1 (stereo unspecified)	.	.	.	.	25.0
SMILES	Mtb betalactam	RecA intein inh	Rv3671c protease	Mtb UGM inh	SSB-PriA inh
CCOc1cc(C2C(C#N)=C(N)Oc3n[nH]c(CC)c32)ccc1OCCN1CCOCC1 (stereo unspecified)	-3.5	50.3*	1.4	1.2	7.4
O=C(Cn1c(=O)n(Cc2cccs2)c(=O)c2ncccc21)Nc1cccc(F)c1	.	.	.	.	-27.0
CC(=NNc1nc2ccccc2o1)c1cc2ccccc2cn1	.	.	.	.	41.1*
COc1ccccc1CNc1ncnc2c1cnn2-c1cc(Cl)ccc1C	.	.	.	.	-9.0
COc1ccc(OC)c(S(=O)(=O)Nc2cc(Sc3ccccc3)c(O)c3ccccc23)c1	.	.	.	.	-3.0
Cc1ccccc1CSc1nccn1-c1ccccc1	2.8	7.9	-3.1	3.6	49.5*
COc1ccc2nc(Sc3c([N+](=O)[O-])nc(C)n3Cc3ccccc3)[nH]c2c1	69.5	29.4	-1.2	-1.6	-16.0
Cc1ccc(CNC(=O)NC2(c3nc(-c4ccncc4)no3)CCCCC2)cc1	.	.	.	.	5.0
CC1=NNC(=O)C1Cc1ccc(F)cc1 (stereo unspecified)	-2.0	96.6*	3.4	-0.8	-1.0
Cc1nnc(N/N=C/c2cccc(OCc3ccc(Cl)c(Cl)c3)c2)n1N	100.1	74.2*	-67.8	-0.6	.
O=C(Nc1ncn[nH]1)c1ncc(-c2ccc(Cl)cc2)o1	.	.	.	.	69.0*
CCCCCCNc1c([N+](=O)[O-])cc(C)cc1[N+](=O)[O-]	-5.2	-0.6	4.5	-0.3	60.4*
N#Cc1nc(COc2ccc(-c3ccccc3)cc2)oc1N1CCCC1	.	.	.	.	53.8*
CC(Sc1nnc(NC(=O)CCc2ccccc2)s1)c1ccccc1 (stereo unspecified)	.	.	.	.	0.0
COc1ccc(OC)c(NC(=O)c2cnc3scc(C)n3c2=O)c1	.	.	.	.	-11.0
CCn1c(=NC(=O)CSCC(=O)N2CCc3ccccc32)sc2ccccc21	.	.	.	.	6.0
